Inconclusive results are not listed. Active and inactive are the calls of the source. Unless noted, calls follow the shape of the dose curve; as a rule, active = well fitted curve in the direction sought with a large enough effect in the repeat runs; inconclusive = weak or mixed curves; inactive = no such curve, though single readings can be large; an effect the other way counts as inactive or inconclusive.
How the values were obtained:
[1] = qHTS assay to identify small molecule antagonists of the thyroid receptor (TR) signaling pathway - cell viability counter screen (AID 743064); also: nearly all actives have a fitted effect of over 50% in size
In short: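 Counter screen for cytotoxicity: compound plus T3 (1 nM final) on GH3.TRE-Luc cells, 23.5 h at 37 °C, then fluorescence viability readout with CellTiter-Fluor.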

[2] = qHTS assay to identify small molecule antagonists of the thyroid receptor (TR) signaling pathway (AID 743065); also: series mostly up to about 70 µM; nearly all actives have a fitted effect of over 55% in size
In short: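 Antagonism measured as loss of luciferase signal in GH3 cells stably carrying a TRE-luciferase reporter, co-treated with compound and T3 (1 nM final) for 23.5 h at 37 C. Viability was read in the same well by CellTiter-Fluor.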

[3] = tested on: thyroid hormone receptor (rat, GH3 cells); experiment: qHTS assay to identify small molecule agonists of the thyroid receptor (TR) signaling pathway (AID 743066; calls by dose curve)
[4] = molecular target: Estrogen receptor (Homo sapiens) (UniProt P03372); experiment: qHTS assay to identify small molecule antagonists of the estrogen receptor alpha (ER-alpha) signaling pathway (AID 743069; active = well fitted curve in the direction sought with a large enough effect in the signal ratio in the repeat runs, not every such curve was filed as active; the % refers to the signal ratio)
Estrogen receptor (Homo sapiens), sequence (P03372 whole entry, looked up): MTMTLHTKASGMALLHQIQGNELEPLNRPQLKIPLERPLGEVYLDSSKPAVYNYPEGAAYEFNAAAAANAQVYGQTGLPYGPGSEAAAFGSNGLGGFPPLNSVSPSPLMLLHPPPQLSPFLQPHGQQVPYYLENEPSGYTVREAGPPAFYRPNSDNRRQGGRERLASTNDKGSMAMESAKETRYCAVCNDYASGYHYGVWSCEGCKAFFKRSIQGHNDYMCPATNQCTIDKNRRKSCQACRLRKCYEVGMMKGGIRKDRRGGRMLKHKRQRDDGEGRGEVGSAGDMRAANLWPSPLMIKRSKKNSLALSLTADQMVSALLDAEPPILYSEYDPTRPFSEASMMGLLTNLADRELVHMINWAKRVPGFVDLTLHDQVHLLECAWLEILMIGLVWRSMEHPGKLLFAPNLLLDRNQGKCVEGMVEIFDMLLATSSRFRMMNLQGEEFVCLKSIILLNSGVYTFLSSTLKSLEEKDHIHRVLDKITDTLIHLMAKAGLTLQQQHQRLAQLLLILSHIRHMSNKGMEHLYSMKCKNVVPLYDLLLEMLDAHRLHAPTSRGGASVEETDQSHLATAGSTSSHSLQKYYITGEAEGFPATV
In short: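 ER-alpha-UAS-bla GripTite HEK293 line; 2% charcoal-stripped FBS overnight; plated, 4 hr 37C/5% CO2; cpd in DMSO + 17beta-estradiol, 18 hr 37C; LiveBLAzer B/G FRET substrate 2 hr RT; fluorescence intensity.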

[5] = qHTS assay to identify small molecule antagonists of the estrogen receptor alpha (ER-alpha) signaling pathway - cell viability counter screen (AID 743074; calls by dose curve;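 also: HEK293 cells carrying ER-alpha-UAS-bla reporter stimulated with 17beta-estradiol; nearly all actives have a fitted effect of over 45% in size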)
[6] = molecular target: Estrogen receptor (Homo sapiens) (UniProt P03372); experiment: qHTS assay to identify small molecule agonists of the estrogen receptor alpha (ER-alpha) signaling pathway (AID 743075; calls by dose curve;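 also: HEK293 GripTite cells with ER-alpha and UAS-driven beta-lactamase reporter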)
[7] = molecular target: Estrogen receptor (Homo sapiens) (UniProt P03372); experiment: qHTS assay to identify small molecule agonists of the estrogen receptor alpha (ER-alpha) signaling pathway using the BG1 cell line (AID 743079); also: nearly all actives have a fitted effect of over 20% in size
[8] = qHTS assay to identify small molecule antagonists of the estrogen receptor alpha (ER-alpha) signaling pathway using the BG1 cell line (AID 743080; calls by dose curve;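 also: BG1 cells stimulated with 17beta-estradiol alongside compound; series mostly up to about 70 µM; nearly all actives have a fitted effect of over 25% in size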)
In short: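 Readout is ONE-Glo luminescence, taken 30 min at room temperature after reagent addition, preceded by a CellTiter-Fluor viability read; BG1-Luc-4E2 cells had received compound and 17beta-estradiol for 21.5 h at 37 C.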

[9] = qHTS assay to identify small molecule antagonists of the estrogen receptor alpha (ER-alpha) signaling pathway using the BG1 cell line - cell viability counter screen (AID 743081);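 also: compound given together with 17beta-estradiol as the ER stimulus; series mostly up to about 70 µM; nearly all actives have a fitted effect of over 45% in size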
Aromatase (Homo sapiens) = Aromatase (Homo sapiens) (UniProt P11511); experiment: qHTS assay to identify aromatase inhibitors (AID 743083); also: series mostly up to about 70 µM; nearly all actives have a fitted effect of over 55% in size
Aromatase (Homo sapiens), sequence (P11511 whole entry, looked up): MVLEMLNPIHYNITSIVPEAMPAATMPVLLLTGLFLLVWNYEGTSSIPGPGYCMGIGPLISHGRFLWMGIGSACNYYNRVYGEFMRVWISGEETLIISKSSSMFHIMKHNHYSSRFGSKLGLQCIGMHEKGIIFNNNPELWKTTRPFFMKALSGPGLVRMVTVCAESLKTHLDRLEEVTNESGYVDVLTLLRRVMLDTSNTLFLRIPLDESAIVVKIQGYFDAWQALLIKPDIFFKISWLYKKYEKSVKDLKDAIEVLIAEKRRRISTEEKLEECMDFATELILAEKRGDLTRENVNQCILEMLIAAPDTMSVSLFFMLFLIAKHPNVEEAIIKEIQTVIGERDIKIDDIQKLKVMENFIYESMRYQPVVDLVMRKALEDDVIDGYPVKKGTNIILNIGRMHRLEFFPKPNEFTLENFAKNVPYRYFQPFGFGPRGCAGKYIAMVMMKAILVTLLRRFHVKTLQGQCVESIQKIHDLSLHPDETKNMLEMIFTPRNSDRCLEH

[10] = qHTS assay to identify aromatase inhibitors - cell viability counter screen (AID 743084);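 also: cells stimulated with testosterone during compound exposure; nearly all actives have a fitted effect of over 55% in size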
[11] = molecular target: Aryl hydrocarbon receptor (Homo sapiens) (UniProt P35869); experiment: qHTS assay to identify small molecule that activate the aryl hydrocarbon receptor (AhR) signaling pathway (AID 743085);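 also: HG2L7.5c1 human HepG2 liver cells with stably integrated DRE-driven firefly reporter; series mostly up to about 70 µM; nearly all actives have a fitted effect of over 15% in size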
Aryl hydrocarbon receptor (Homo sapiens), sequence (P35869 whole entry, looked up): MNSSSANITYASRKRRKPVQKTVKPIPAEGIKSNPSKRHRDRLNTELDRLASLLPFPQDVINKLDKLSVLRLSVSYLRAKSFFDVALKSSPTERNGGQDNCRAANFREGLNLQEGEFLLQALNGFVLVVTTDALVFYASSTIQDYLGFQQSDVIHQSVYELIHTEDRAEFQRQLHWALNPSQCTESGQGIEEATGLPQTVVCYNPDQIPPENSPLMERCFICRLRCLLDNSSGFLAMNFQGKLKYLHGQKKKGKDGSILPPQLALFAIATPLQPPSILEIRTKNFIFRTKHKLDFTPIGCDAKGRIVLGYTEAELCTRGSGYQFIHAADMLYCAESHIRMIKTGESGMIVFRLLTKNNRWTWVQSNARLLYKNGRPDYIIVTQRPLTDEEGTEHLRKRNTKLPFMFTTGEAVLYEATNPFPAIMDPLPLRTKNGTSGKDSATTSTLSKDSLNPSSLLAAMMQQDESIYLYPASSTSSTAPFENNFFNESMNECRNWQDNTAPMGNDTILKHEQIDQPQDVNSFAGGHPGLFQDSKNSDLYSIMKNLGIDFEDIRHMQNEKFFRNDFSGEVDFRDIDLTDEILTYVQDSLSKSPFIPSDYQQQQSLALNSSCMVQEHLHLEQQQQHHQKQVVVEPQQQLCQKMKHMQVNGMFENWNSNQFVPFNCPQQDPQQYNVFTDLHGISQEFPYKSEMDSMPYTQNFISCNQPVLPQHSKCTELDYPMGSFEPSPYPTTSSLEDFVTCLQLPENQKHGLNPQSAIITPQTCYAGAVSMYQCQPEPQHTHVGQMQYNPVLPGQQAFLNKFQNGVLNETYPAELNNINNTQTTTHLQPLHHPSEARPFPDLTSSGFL
In short: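 Measured in HG2L7.5c1 cells: CellTiter-Fluor signal (30 min incubation, 37C) for viability, then luciferase luminescence (30 min, room temperature). Compound contact time was 24 h at 37C, following a 5 h pre-incubation.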

[12] = qHTS assay to identify small molecule that activate the aryl hydrocarbon receptor (AhR) signaling pathway - cell viability counter screen (AID 743086);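 also: HepG2 liver cells carrying the AhR DRE luciferase reporter; series mostly up to about 70 µM; nearly all actives have a fitted effect of over 45% in size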
In short: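 Cytotoxicity counter screen: CellTiter-Fluor signal (30 min, 37 C) in 4000 HepG2 cells/well carrying the DRE-luciferase reporter, following 24 h compound exposure at 37 C.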

[13] = molecular target: Peroxisome proliferator-activated receptor gamma (Homo sapiens) (UniProt P37231); experiment: qHTS assay to identify small molecule agonists of the peroxisome proliferator-activated receptor gamma (PPARg) signaling pathway (AID 743094; active = well fitted activation curve with a large enough effect in the signal ratio in the repeat runs, not every such curve was filed as active; the % refers to the signal ratio)
Peroxisome proliferator-activated receptor gamma (Homo sapiens), sequence (P37231 whole entry, looked up): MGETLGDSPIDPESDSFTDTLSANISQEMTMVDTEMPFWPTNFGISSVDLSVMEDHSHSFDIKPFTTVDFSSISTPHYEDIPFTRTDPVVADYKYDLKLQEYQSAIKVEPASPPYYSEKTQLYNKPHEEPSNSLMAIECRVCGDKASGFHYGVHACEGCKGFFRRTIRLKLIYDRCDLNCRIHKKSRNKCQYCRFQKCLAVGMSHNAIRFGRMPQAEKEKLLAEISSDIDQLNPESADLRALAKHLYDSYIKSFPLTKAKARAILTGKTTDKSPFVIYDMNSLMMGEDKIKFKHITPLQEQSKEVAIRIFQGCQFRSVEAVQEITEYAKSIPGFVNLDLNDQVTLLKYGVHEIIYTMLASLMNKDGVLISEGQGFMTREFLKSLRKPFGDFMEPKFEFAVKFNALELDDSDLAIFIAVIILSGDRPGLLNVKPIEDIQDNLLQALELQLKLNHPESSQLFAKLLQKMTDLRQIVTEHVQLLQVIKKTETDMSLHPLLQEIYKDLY
In short: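 Compounds dissolved in DMSO were added to PPARg UAS-bla HEK293H cells for 17 h at 37C, and reporter expression was quantified by fluorescence intensity after 1 h with LiveBLAzer B/G FRET substrate.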

[14] = molecular target: Peroxisome proliferator-activated receptor gamma (Homo sapiens) (UniProt P37231); experiment: qHTS assay to identify small molecule antagonists of the peroxisome proliferator-activated receptor gamma (PPARg) signaling pathway (AID 743191; calls by dose curve; also: series mostly up to about 63 µM; nearly all actives have a fitted effect of over 30% in size)
In short: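 Beta-lactamase reporter under UAS control in HEK293H PPARg-bla cells; compound treatment 17 h at 37C. Read-out: fluorescence intensity after 1 h room-temperature incubation with LiveBLAzer B/G FRET substrate.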

[15] = qHTS assay to identify small molecule antagonists of the peroxisome proliferator-activated receptor gamma (PPARg) signaling pathway - cell viability counter screen (AID 743194); also: nearly all actives have a fitted effect of over 55% in size
In short: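 Viability was measured as CellTiter-Glo luminescence in GeneBLAzer PPARg UAS-bla HEK293H cells. These cells had been exposed 17 h at 37 C to compounds together with rosiglitazone at 50 nM final, with the beta-lactamase readout taken in the same wells.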

[16] = qHTS assay for small molecule agonists of the antioxidant response element (ARE) signaling pathway (AID 743202; active = well fitted activation curve with a large enough effect in the signal ratio in the repeat runs, not every such curve was filed as active; the % refers to the signal ratio; also: potency is read from the fitted curve at half-maximal effect)
In short: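 Quantitative high-throughput format in HepG2 cells bearing an integrated ARE-beta-lactamase reporter. Compound exposure lasted 16 h at 37 C, and fluorescence was read 2 h after adding LiveBLAzer B/G substrate at room temperature.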

[17] = qHTS assay for small molecule agonists of the antioxidant response element (ARE) signaling pathway - cell viability counter screen (AID 743203; calls by dose curve; also: nearly all actives have a fitted effect of over 55% in size)
In short: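 Following 16 hrs of compound treatment at 37C, HepG2 cells with an ARE-controlled beta-lactamase gene were lysed with CellTiter-Glo. Luminescence was read after 30 min at room temperature.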

[18] = qHTS assay for small molecule activators of the heat shock response signaling pathway - cell viability counter screen (AID 743209); also: nearly all actives have a fitted effect of over 50% in size
In short: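 Readout: CellTiter-Glo luminescence, 30 min at room temperature. System: HSE-bla HeLa cells, 1500/well, plated overnight. Treatment: compounds in DMSO, 5 h at 37 C.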

[19] = qHTS assay for small molecule activators of the heat shock response signaling pathway (AID 743210; active = well fitted activation curve with a large enough effect in the signal ratio in the repeat runs, with a control signal flat, not every such curve was filed as active; the % refers to the signal ratio;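 also: HeLa cells with beta-lactamase reporter driven by heat shock elements; series mostly up to about 63 µM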)
In short: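 HeLa HSE-bla cells, overnight plating; cpd in DMSO 5 h, 37 C; LiveBLAzer B/G FRET substrate 2.5 h RT; fluorescence intensity read.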

Measured: Potency

NCCNC(=O)c1ccc(Cl)cn1
inactive: all assays above

CC(C)[C@H](N)C(=O)OCCOCn1cnc2c(=O)[nH]c(N)nc21
not listed: [14]
inactive: all other assays above

CCCC(C)C(=O)O (configuration not stated)
not listed: [18]
inactive: all other assays above

CC1CCN(CCCC(=O)c2ccc(F)cc2)CC1
not listed: [12]
inactive: all other assays above

CCN(CC)C(=O)c1ccc(O)c(OC)c1
not listed: [12]
inactive: all other assays above

CCOC(=O)Nc1ccc2c(c1)N(C(=O)CCN1CCOCC1)c1ccccc1S2
active: [16] 11.9 µM
not listed: [14]
inactive: all other assays above

O=C1OC(=O)c2cc([N+](=O)[O-])ccc21
not listed: [16]
inactive: all other assays above

CO[Si](CCCNCCC[Si](OC)(OC)OC)(OC)OC
not listed: [14]
inactive: all other assays above

CC(C)N1C(=O)c2ccccc2C1=O
not listed: [16]
inactive: all other assays above

CC1(C)SC(C)(C)SC(C)(C)S1
not listed: [14]
inactive: all other assays above

Cc1ncc(CSSCc2cnc(C)c(O)c2CO)c(CO)c1O
not listed: [18] | [19]
inactive: all other assays above

CC(=O)O[C@H](CC(=O)[O-])C[N+](C)(C)C
not listed: [16]
inactive: all other assays above

CN(C)C(=O)Nc1ccccc1
not listed: [14]
inactive: all other assays above

CCCCCCCCN(C)CCCCCCCC
not listed: [16]
inactive: all other assays above

CC(C)[N+](C)(C)CC(O)COc1cccc2ccccc12 (configuration not stated)
not listed: [16]
inactive: all other assays above

NC(=O)c1ncn([C@@H]2O[C@H](CO)[C@@H](O)[C@H]2O)c1O
not listed: [14] | [16] | [19]
inactive: all other assays above
